Shown are actives, neighbours in structure and some others; about 4.3% of the full set was active somewhere.
HGIII-sPLA2 inh: human group III sPLA2 inhibitors, primary screen, biochemical, QFRET, BODIPY PC-A2 liposome substrate. AID 743126, 2013. Group 3 secretory phospholipase A2 (Homo sapiens), Q9NZ20. QFRET BODIPY PC-A2 liposome hydrolysis, fluorescence. 370,000 tested, 0.56% active. inhibition, % at 12.2 µM;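 active means inhibition above mean plus 3 SD of compounds lying within the high and low control bounds, cut at about 19% in these data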
Target sequence (Q9NZ20 whole entry, looked up): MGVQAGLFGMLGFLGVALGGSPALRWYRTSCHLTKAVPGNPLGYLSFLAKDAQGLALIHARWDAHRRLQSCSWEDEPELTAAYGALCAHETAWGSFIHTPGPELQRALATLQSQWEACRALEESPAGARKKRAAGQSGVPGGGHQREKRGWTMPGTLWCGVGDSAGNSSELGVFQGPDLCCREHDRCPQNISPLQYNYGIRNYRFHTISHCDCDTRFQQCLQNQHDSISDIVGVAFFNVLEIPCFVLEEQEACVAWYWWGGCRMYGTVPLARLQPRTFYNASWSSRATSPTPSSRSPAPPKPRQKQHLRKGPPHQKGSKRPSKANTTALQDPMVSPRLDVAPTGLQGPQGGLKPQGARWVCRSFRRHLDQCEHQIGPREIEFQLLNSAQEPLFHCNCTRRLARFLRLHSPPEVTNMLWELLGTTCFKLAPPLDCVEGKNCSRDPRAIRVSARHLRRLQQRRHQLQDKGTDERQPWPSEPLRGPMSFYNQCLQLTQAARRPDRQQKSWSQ
FAS-TE inh: FAS thioesterase domain inhibitors, primary screen, biochemical, fluorescence intensity, uHTS. Fatty acid synthase (Homo sapiens), P49327. recombinant FAS-TE, OMFH fluorogenic substrate, fluorescence endpoint. inhibition, % at 15 µM. 360,000 tested, 0.67% active;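 active means compounds whose normalised, plate-corrected inhibition of enzyme fluorescence in the single-dose primary screen is 50% or more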
GRIN3A LBD mod: binders of NR3A ligand-binding domain, primary screen, biophysical, differential scanning fluorimetry, uHTS. AID 1259313, 2017. Tm shift relative to glycine control, % at 25 µM. NR3A LBD differential scanning fluorimetry, Tm shift; 0% = protein alone, 100% = glycine-bound protein. 340,000 tested, 2.5% active. Glutamate receptor ionotropic, NMDA 3A (GRIN3A) ligand-binding domain;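 active means melting temperature shift of at least 10% of the positive control shift, at one fixed dose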
ADAM17 inh: ADAM17 inhibitors, primary screen, biochemical, QFRET; Disintegrin and metalloproteinase domain-containing protein 17 (Homo sapiens), P78536; recombinant ADAM17, EDANS/DABCYL FRET peptide cleavage; inhibition, % at 6.95 µM; 370,000 tested, 0.83% active; AID 720648, 2013;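 active means inhibition above the mean of compounds lying between control limits plus 3 SD, set per campaign, cut at about 8.5% in these data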
ADAM10 inh: human ADAM10 inhibitors, primary screen, biochemical, QFRET, HTS | AID 720582, 2013 | Disintegrin and metalloproteinase domain-containing protein 10 (Homo sapiens), O14672 | recombinant ADAM10, EDANS/DABCYL FRET peptide cleavage, 3 h | inhibition, % at 7 µM | 370,000 tested, 0.62% active;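 active means inhibition above a per-campaign cutoff equal to the mean of compounds falling between control-based bounds plus 3 SD, cut at about 20% in these data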
Large screens that a line does not name were inactive.

COc1ccc2nc(NC(=O)CSC3=NCCS3)sc2c1	none
O=C(Nc1cccnc1)c1cc2c(s1)-c1ccccc1OC2	GRIN3A LBD mod 35
O=C(C[n+]1cccc(/C=N/O)c1)N(Cc1ccccc1)Cc1ccccc1	none
CC(C)(C)N(NC(=O)NCCCl)C(=O)c1ccccc1Cl	none (no result: FAS-TE inh, GRIN3A LBD mod)
CC(=O)N(C)c1ccc(NC(=O)C(Sc2ccccc2)c2ccccc2)cc1 (configuration not stated)	none
COc1ccc2[nH]c(C)c(CCNc3ccc(C(F)(F)F)cc3[N+](=O)[O-])c2c1	GRIN3A LBD mod 19
Cc1nn(-c2ccccc2)c(C)c1/C=N/NC(=O)CSc1nnc(SCc2ccccc2Cl)s1	GRIN3A LBD mod 11
O=C(/C=C/c1ccc(Cl)c([N+](=O)[O-])c1)Nc1cccc(NC(=O)c2ccco2)c1	GRIN3A LBD mod 10.8
O=C(Nc1ccc(Br)cc1)c1cccc(S(=O)(=O)Nc2cnc3ccccc3c2)c1	GRIN3A LBD mod 41
Cc1c(C)n(CC(O)CSc2ccccc2)c2ccccc12 (configuration not stated)	none (no result: GRIN3A LBD mod)
Cc1ccc(NC(=O)CCNS(=O)(=O)c2cccc3nonc23)cc1Cl	none
O=C(Nc1ccc(OC(F)F)c(Cl)c1)Nc1ccc2c(c1)OCO2	GRIN3A LBD mod 35.2
Cc1c(NC(=O)C2CCCN(S(=O)(=O)c3ccccc3[N+](=O)[O-])C2)c(=O)n(-c2ccccc2)n1C (configuration not stated)	none (no result: FAS-TE inh, GRIN3A LBD mod)
Cc1ccc(S(=O)(=O)Nc2ccccc2CNc2ccc(Br)cn2)cc1	GRIN3A LBD mod 14
Fc1cccc(/C=N/Nc2ccc3ccccc3n2)c1	HGIII-sPLA2 inh 20.0
O[C@H](COc1cc(F)cc(F)c1)CN1CCC(C(O)(c2ccccc2)c2ccccc2)CC1	none (no result: FAS-TE inh, GRIN3A LBD mod)
Fc1ccc(N/N=C/c2ccncc2)c(F)c1	GRIN3A LBD mod 23
O=C(Cn1c2ccccc2c(=O)c2cc([N+](=O)[O-])ccc21)Nc1ccccc1Cl	GRIN3A LBD mod 18
O=C(Nc1ccc(Cl)cn1)c1cc2c(s1)-c1ccccc1OC2	GRIN3A LBD mod 15
COc1cccc(N2CCN(CC(=O)NCc3ccccc3C)CC2)c1	none (no result: FAS-TE inh, GRIN3A LBD mod)
COc1ccc(Cl)cc1NC(=O)CSc1nnc(C2CC2)n1C	none
O=C(Nc1ccc(Cl)c(Cl)c1)Nc1ccon1	GRIN3A LBD mod 28
Cc1c(Cc2ccccc2)sc(/N=C/c2c(O)ccc3ccccc23)c1C(N)=O	GRIN3A LBD mod 11.5 (no result: HGIII-sPLA2 inh, ADAM17 inh, ADAM10 inh)
Nc1c2c(nc3sc4c(c13)CCCC4)-c1ccccc1CC2	GRIN3A LBD mod 22
O=[N+]([O-])c1ccc2nc(-c3ccc(Cl)cc3)n(OCc3ccccc3)c2c1	GRIN3A LBD mod 18
Clc1ccc(N/N=C/c2ccncc2)cc1Cl	GRIN3A LBD mod 12
CC(=O)Nc1ccc(NC(=O)Nc2ccc(C)c(C)c2)cc1	GRIN3A LBD mod 13.2
CC(C)CCN(C)C1CCN(C(=O)Nc2ccc(Cl)cc2)CC1	none (no result: FAS-TE inh, GRIN3A LBD mod)
O=S(=O)(N[C@H]1CCCC[C@@H]1N1CCOCC1)c1ccc(Cl)cc1	none (no result: FAS-TE inh, GRIN3A LBD mod)
O=C(/C=C/c1cccc([N+](=O)[O-])c1)c1ccco1	none
Cc1ccc(NC(=O)CC2SC(=O)N(c3ccccc3)C2=O)cc1 (configuration not stated)	none
CCOc1ccccc1CN(Cc1ccco1)S(=O)(=O)c1ccc(-n2cnnn2)c(OC)c1	ADAM17 inh 12
Cc1ccc(N=Nc2c(N)nn3c(N)c(C#N)c(C)nc23)cc1	GRIN3A LBD mod 26.0
O=C(CSc1ccccc1)Nc1nnc(COc2ccc(Cl)cc2)s1	GRIN3A LBD mod 14.2
O=C(Nc1cccc(Cl)c1Cl)c1cc(S(=O)(=O)NCCc2ccccc2)ccc1F	GRIN3A LBD mod 18
CN1CCN(C=NC2=NN(c3cccc(C(F)(F)F)c3)CC2)CC1	none
O=S(=O)(c1ccc2c(c1)OCCO2)N1CCN(c2cccc(Cl)c2)CC1	none
CCC(C)NC(=O)Cn1cnc2sc(C)c(S(=O)(=O)N3CCN(c4ncccn4)CC3)c2c1=O (configuration not stated)	GRIN3A LBD mod 14
O=C(c1cscn1)N1CCC(Oc2cccnc2)CC1	none (no result: FAS-TE inh, GRIN3A LBD mod)
Oc1nc(Nc2ccc(Cl)cc2Cl)sc1/C=C1\C=Nc2ccccc21	GRIN3A LBD mod 23
COCCNC(=S)N(CCc1c(C)[nH]c2ccc(F)cc12)Cc1ccc(C)cc1	GRIN3A LBD mod 10
COc1ccc(/C=C/C(=O)c2cc(F)ccc2OC(=O)c2ccccc2)cc1OC	ADAM17 inh 10.7
Nc1c(C(=O)N/N=C/c2ccc(Cl)cc2)cnn1-c1ccccc1	none
Cc1ccc(OC(=O)CN2C(=O)c3ccccc3C2=O)cc1C	none
COc1ccc(CNCC#Cc2ccccc2)cc1	none (no result: FAS-TE inh, GRIN3A LBD mod)
N#C/C(=C\Nc1ccccc1O)c1nc2ccccc2o1	GRIN3A LBD mod 26.7
CCOC(=O)c1c(-c2cccs2)csc1NC(=O)CN1CCOCC1	GRIN3A LBD mod 22.7
C=CC[C@@H](CC(=O)N(CCO)Cc1ccccc1)C(=O)NC[C@@H](OC(=O)[C@@H](CC=C)Cc1ccc(F)cc1)c1ccccc1	ADAM17 inh 10.0
O=C(/C=C/c1cccc([N+](=O)[O-])c1)OC1CCCCC1=O (configuration not stated)	GRIN3A LBD mod 12.0
COc1ccc(NC(=O)C2CCC(=O)N2C(=O)OCc2ccccc2)cc1 (configuration not stated)	GRIN3A LBD mod 11
O=C(CSc1nnc(-c2ccccc2)n1-c1ccccc1)Nc1cccc2ccccc12	none (no result: FAS-TE inh, GRIN3A LBD mod)
O=C(OCCN1CCN(C2CN(Cc3cn(Cc4ccccc4Cl)nn3)S(=O)(=O)C2)CC1)c1cc2ccccc2o1 (configuration not stated)	none (no result: FAS-TE inh, GRIN3A LBD mod)
COC(=O)c1cc(C(c2ccccc2O)C2CCC(C)(C)O2)n2ccccc12 (configuration not stated)	none (no result: FAS-TE inh, GRIN3A LBD mod)
COc1cccc(NC(=O)c2cccc(S(=O)(=O)N3CCN(Cc4ccccc4)CC3)c2)c1	none
O=C(OC12CCCN(C1)/C(=C/c1cccc(Cl)c1)C2)c1ccc(F)cc1 (configuration not stated)	none (no result: FAS-TE inh, GRIN3A LBD mod)
COc1ccc(C=O)cc1-c1cc(C(C)=O)c2n(c1=O)CCC2	none (no result: FAS-TE inh, GRIN3A LBD mod)
C[C@H]1C2CC(OC(=O)Nc3cccc(F)c3)C(C2)[C@H]2CCCCN21 (some centres not stated)	none (no result: FAS-TE inh, GRIN3A LBD mod)
CCOc1ccc(/C=C2\SC(N3CCc4ccccc4C3)=NC2=O)cc1	none
N#Cc1c(-c2ccc(Cl)cc2)n(O)c2ccccc12	GRIN3A LBD mod 23 (no result: HGIII-sPLA2 inh, ADAM17 inh, ADAM10 inh)
COc1cc2c(cc1NC(=O)Nc1ccccc1)oc1ccccc12	GRIN3A LBD mod 15.7
CC1CC(C)CN(c2ccc(-n3cnnn3)cc2[N+](=O)[O-])C1 (configuration not stated)	none
C=CCN=C1NC(c2ccc(Cl)cc2)C(C(=O)OC)=C(C)N1C (configuration not stated)	none (no result: FAS-TE inh, GRIN3A LBD mod)
CC(C)(C)c1ccc(OCCCC(=O)NNC(=O)c2ccccc2O)cc1	none (no result: GRIN3A LBD mod)
